Common to all, as to conditions: primary human HUVEC with PBMC; actives raise or lower the signal
Read-out in assay [1]: Monocyte Chemoattractant Protein-1 (MCP1), CCL2 (gene 6347)
Description: BSK_LPS_MCP1: BioMAP Diversity Plus: LPS Assay for Monocyte Chemoattractant Protein-1 (MCP1) Biomarker Activity (AID 2283081).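 For AC50: co-culture stimulated with LPS; secreted MCP-1 protein quantified by ELISA in culture supernatant.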 The gist of the method:
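Secreted MCP-1 read by ELISA at 24 h post-dosing in an LPS-activated co-culture of endothelial cells with peripheral blood mononuclear cells. Fits run in both directions, DMSO as baseline; parallel SRB staining tracks overt cytotoxicity.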

Read-out in assay [2]: Macrophage colony-stimulating factor (MCSF), CSF1 (gene 1435)
Description: BSK_LPS_MCSF: BioMAP Diversity Plus: LPS Assay for Macrophage colony-stimulating factor (MCSF) Biomarker Activity (AID 2283083). The method, boiled down:
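Bidirectional fitting against DMSO was applied to M-CSF levels read by ELISA at 24 h post-dose. The system pairs human umbilical vein endothelium with peripheral blood mononuclear cells; parallel SRB staining tracked cytotoxicity.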

Read-out in assay [3]: Tissue Factor, F3 (gene 2152)
As to the kind of experiment: BSK_LPS_TissueFactor: BioMAP Diversity Plus: LPS Assay for Tissue Factor Biomarker Activity (AID 2283084). The method, boiled down:
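Compound was added to an endothelial cell/PBMC co-culture, and after 24 h tissue factor (CD142) was read by ELISA. Gain or loss of signal was fitted against a DMSO baseline, and parallel SRB staining (560 nm) tracked overt cytotoxicity.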

Read-out in assay [4]: Tumor necrosis factor (Homo sapiens) (UniProt P01375)
As to the kind of experiment: BSK_LPS_TNFa: BioMAP Diversity Plus: LPS Assay for Tumour Necrosis Factor alpha (TNFa) Biomarker Activity (AID 2283085).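 For AC50: TNFa protein level quantified by ELISA in the co-culture.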 The method, boiled down: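 ELISA-based TNFa endpoint in a human endothelial–PBMC co-culture sampled 24 h post-exposure. Curves were fitted in both directions using DMSO as baseline of activity.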

Read-out in assay [5]: Vascular cell adhesion molecule 1 (VCAM1), VCAM1 (gene 7412)
As to the kind of experiment: BSK_LPS_VCAM1: BioMAP Diversity Plus: LPS Assay for Vascular cell adhesion molecule 1 (VCAM1) Biomarker Activity (AID 2283086). The gist of the method: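 Measured by ELISA: VCAM-1 in LPS-activated HUVEC/PBMC co-cultures 24 h after treatment. Values reflect bidirectional fitting with DMSO as baseline.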

Read-out in another assay: CD38, CD38 (gene 952)
As to the kind of experiment: BSK_SAg_CD38: BioMAP Diversity Plus: SAg Assay for CD38 Biomarker Activity (AID 2283087). The gist of the method: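 Measures CD38 on a human endothelial/PBMC co-culture driven by SEB and TSST-1, 24 h after compound exposure, using ELISA with fluorescence detection; DMSO defines baseline for bidirectional curve fitting.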

Read-out in a further assay: CD69, CD69 (gene 969)
As to the kind of experiment: BSK_SAg_CD69: BioMAP Diversity Plus: SAg Assay for CD69 Biomarker Activity (AID 2283089).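 For AC50: cell surface CD69 protein quantified by ELISA with fluorescence detection.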 The gist of the method: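 Endothelial/PBMC co-culture; chemical added; 24 h incubation; CD69 ELISA with fluorescence detection; bidirectional fit vs DMSO.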

Read-out in assay [6]: Monocyte Chemoattractant Protein-1 (MCP1), CCL2 (gene 6347)
Description: BSK_SAg_MCP1: BioMAP Diversity Plus: SAg Assay for Monocyte Chemoattractant Protein-1 (MCP1) Biomarker Activity (AID 2283090). The method, boiled down:
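Values derive from bidirectional fitting of ELISA-measured MCP1 against DMSO controls. Readings were taken 24 h after dosing human vascular endothelial cells co-cultured with peripheral blood mononuclear cells under superantigen stimulation.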

Read-out in another assay: CD40, CD40 (gene 958)
Description: BSK_SAg_CD40: BioMAP Diversity Plus: SAg Assay for CD40 Biomarker Activity (AID 2283088). The method, boiled down: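 CD40 is measured by fluorescence ELISA in an endothelial/PBMC primary human co-culture at 24 h post-dose. Fitting is bidirectional, DMSO baseline. Parallel SRB staining (560 nm) flags cytotoxicity.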

The source made the active and inactive calls. Rule for the calls: active = hit-call score of the fitted dose curve at least 0.9, where 1 is the maximum; inactive = score below 0.9.

Sequence of Tumor necrosis factor (Homo sapiens) (P01375 whole entry, looked up): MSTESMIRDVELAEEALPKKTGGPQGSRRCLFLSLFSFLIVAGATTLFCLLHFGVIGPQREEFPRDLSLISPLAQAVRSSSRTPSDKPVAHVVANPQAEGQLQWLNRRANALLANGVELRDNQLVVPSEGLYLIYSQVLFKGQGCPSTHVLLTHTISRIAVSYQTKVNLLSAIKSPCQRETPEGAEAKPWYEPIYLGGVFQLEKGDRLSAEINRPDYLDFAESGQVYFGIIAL

With `O=C(O)CCCCC(=O)O`, the outcome was “inactive” in assay [1]; “inactive” in assay [2]; “inactive” in assay [3]; “inactive” in assay [4]; “inactive” in assay [5]; “inactive” with CD38, CD38 (gene 952). Moreover, the outcome in the assay with CD69, CD69 (gene 969) is “inactive”; in assay [6], “inactive”.
The AC50 is the concentration at which the activity in the assay is half-maximal. For the molecule `O=c1[nH]cc(F)c(=O)[nH]1`, the outcome was “inactive” in assay [1]; “inactive” in assay [2]; “inactive” in [3]; “inactive” in assay [4]; “inactive” with CD38, CD38 (gene 952); “inactive” in the assay with CD69, CD69 (gene 969). Further, in assay [6], the outcome was inactive. The AC50 in [5] was 20.4 µM (active).
For `Cc1cccc([N+](=O)[O-])c1C`, the outcome in assay [1] is “inactive”; in assay [2], “inactive”; in [3] it was “inactive”; in assay [4], “inactive”; in [5], “inactive”; with CD38, CD38 (gene 952), “inactive”. Also, the outcome is “inactive” with CD40, CD40 (gene 958); “inactive” with CD69, CD69 (gene 969); “inactive” in assay [6].
As for `Oc1ccc2ccccc2c1N=Nc1ccccc1`, the outcome in assay [1] is “inactive”; in assay [2], “inactive”; in assay [3] it was “inactive”; in [5], “inactive”; with CD38, CD38 (gene 952), “inactive”; with CD40, CD40 (gene 958), “inactive”. Also, the outcome was “inactive” in the assay with CD69, CD69 (gene 969) and “inactive” in [6]. Moreover, the AC50 in assay [4] was 1.98 µM (active).
Regarding `NC(=O)Cn1c(=O)cc(CCN2CCN(c3nccc4sccc34)CC2)c2ccc(F)cc21`, the outcome is “inactive” in assay [1]; “inactive” in assay [2]; “inactive” in assay [3]; “inactive” in assay [4]; “inactive” in [5]; “inactive” in the assay with CD38, CD38 (gene 952). In addition, the outcome with CD40, CD40 (gene 958) was “inactive”; in the assay with CD69, CD69 (gene 969) it was “inactive”; in [6], “inactive”.
As for `Nc1ccccc1N`, the outcome in assay [1] was “inactive”; in assay [3] it was “inactive”; in assay [4] it was “inactive”; with CD38, CD38 (gene 952) it was “inactive”; in the assay with CD69, CD69 (gene 969) it was “inactive”; in assay [6], “inactive”. The AC50 in assay [2] was 3.97 µM (active); in assay [5] it was 11.2 µM (active).
Consider `CCCCCCOCCO`, for which the outcome was “inactive” in assay [1]; “inactive” in assay [2]; “inactive” in [3]; “inactive” in assay [4]; “inactive” in assay [5]; “inactive” with CD38, CD38 (gene 952). The outcome with CD40, CD40 (gene 958) was “inactive”; with CD69, CD69 (gene 969), “inactive”; in assay [6], “inactive”.
With `CCCCCC(=O)O`, the outcome is “inactive” in assay [1]; “inactive” in [2]; “inactive” in [3]; “inactive” in [4]; “inactive” in [5]; “inactive” with CD38, CD38 (gene 952). In addition, the outcome was “inactive” with CD69, CD69 (gene 969) and “inactive” in assay [6].
For the molecule `C=CCc1ccc(O)c(OC)c1`, the outcome in assay [1] is “inactive”; in assay [2], “inactive”; in assay [3], “inactive”; in assay [4], “inactive”; in [5] it was “inactive”; in the assay with CD38, CD38 (gene 952) it was “inactive”. The outcome with CD40, CD40 (gene 958) is “inactive”; with CD69, CD69 (gene 969), “inactive”; in assay [6], “inactive”.
For `CC(=O)OCCOCCOCCOC(C)=O`, the outcome was “inactive” in assay [1]; “inactive” in [2]; “inactive” in [3]; “inactive” in assay [4]; “inactive” in [5]; “inactive” with CD38, CD38 (gene 952). The outcome in the assay with CD40, CD40 (gene 958) was “inactive”; with CD69, CD69 (gene 969) it was “inactive”; in assay [6], “inactive”.
For the molecule `CCCCC(CC)COC(=O)CC(C(=O)OCC(CC)CCCC)S(=O)(=O)O` (stereo not given), the AC50 in assay [1] was 30.9 µM (active); in [2], 31.4 µM (active); in assay [3], 32 µM (active); in assay [5], 36.5 µM (active); with CD38, CD38 (gene 952) it was 35.3 µM (active); with CD69, CD69 (gene 969), 32.1 µM (active). The AC50 in assay [6] was 33 µM (active). Besides, the outcome in assay [4] was inactive.
Turning to `CC1(C)NC(=O)NC1=O`, the outcome is “inactive” in [1]; “inactive” in assay [2]; “inactive” in [3]; “inactive” in assay [4]; “inactive” in assay [5]; “inactive” with CD38, CD38 (gene 952). For the same molecule, the outcome is “inactive” with CD69, CD69 (gene 969) and “inactive” in assay [6].
Regarding `O=C(OCCCCCOC(=O)c1ccccc1)c1ccccc1`, the outcome is “inactive” in assay [1]; “inactive” in [2]; “inactive” in assay [3]; “inactive” in assay [5]; “inactive” in the assay with CD38, CD38 (gene 952); “inactive” with CD40, CD40 (gene 958). Besides, the outcome in the assay with CD69, CD69 (gene 969) is “inactive”; in assay [6], “inactive”. Also, the AC50 in assay [4] is 12.7 µM (active).
With `CCCCCCCCCCC`, the outcome in assay [1] was “inactive”; in assay [2], “inactive”; in assay [3], “inactive”; in [4], “inactive”; in assay [5] it was “inactive”; with CD38, CD38 (gene 952), “inactive”. Moreover, the outcome with CD69, CD69 (gene 969) is “inactive”; in [6], “inactive”.
As to `CCCCCCCCCCCC(=O)OC`, the outcome is “inactive” in assay [1]; “inactive” in assay [2]; “inactive” in [3]; “inactive” in assay [4]; “inactive” in assay [5]; “inactive” in the assay with CD38, CD38 (gene 952). Besides, the outcome is “inactive” in the assay with CD69, CD69 (gene 969) and “inactive” in [6].
Take `CC(=O)Oc1ccccc1C(=O)O`: the outcome in assay [1] is “inactive”; in [2], “inactive”; in assay [3], “inactive”; in [4], “inactive”; in assay [5] it was “inactive”; with CD38, CD38 (gene 952), “inactive”. Moreover, the outcome with CD69, CD69 (gene 969) is “inactive”; in assay [6], “inactive”.
On to `Cc1ccc2ncccc2c1`, for which the outcome in assay [1] is “inactive”; in assay [2], “inactive”; in assay [3] it was “inactive”; in [4] it was “inactive”; in assay [5] it was “inactive”; with CD38, CD38 (gene 952), “inactive”. Also, the outcome in the assay with CD69, CD69 (gene 969) was “inactive”; in assay [6] it was “inactive”.
For the molecule `COc1ccc(S(=O)(=O)N2C(=O)[C@@](c3ccccc3OC)(N3C[C@H](O)C[C@H]3C(=O)N(C)C)c3cc(Cl)ccc32)c(OC)c1`, the outcome in assay [1] is “inactive”; in assay [3] it was “inactive”; with CD38, CD38 (gene 952), “inactive”; in assay [6], “inactive”. Further, the AC50 in assay [2] is 32 µM (active); in [4] it was 16.6 µM (active); in assay [5], 27 µM (active); in the assay with CD69, CD69 (gene 969), 11.9 µM (active).
Regarding `C1CCC(SSC2CCCCC2)CC1`, the AC50 in [1] was 20 µM (active); in assay [4], 32.5 µM (active); in assay [5], 20 µM (active); in the assay with CD38, CD38 (gene 952), 20 µM (active); with CD40, CD40 (gene 958), 27 µM (active); with CD69, CD69 (gene 969), 20 µM (active). In addition, the result in [2], in assay [3] and in assay [6] was inactive.
As for `CC(C)(C)c1cc(O)c(C(C)(C)C)cc1O`, the outcome in assay [1] is “inactive”; in assay [2], “inactive”; in assay [3], “inactive”; in the assay with CD38, CD38 (gene 952) it was “inactive”. Moreover, the AC50 in [4] is 1.43 µM (active); in assay [5], 8.05 µM (active); in the assay with CD69, CD69 (gene 969) it was 5.55 µM (active); in assay [6], 5.94 µM (active).
For the molecule `NCC1(Cc2noc(=O)[nH]2)CCCCC1`, the outcome in assay [1] was “inactive”; in [2], “inactive”; in [3], “inactive”; in assay [4], “inactive”; in assay [5] it was “inactive”; in the assay with CD38, CD38 (gene 952), “inactive”. Besides, the outcome was “inactive” with CD69, CD69 (gene 969) and “inactive” in assay [6].
`Cc1oc(-c2ccccc2)nc1CCOc1cccc2c1ccn2CCC(=O)O`: the outcome in assay [1] was “inactive”; in [2], “inactive”; in assay [3] it was “inactive”; in assay [5], “inactive”; with CD38, CD38 (gene 952) it was “inactive”; in the assay with CD69, CD69 (gene 969), “inactive”. The outcome in assay [6] was inactive. For the same molecule, the concentration at half-maximal activity (AC50) in assay [4] was 0.655 µM (active).
Regarding `Oc1ccc2c(c1)OC[C@@H](N1CCC(O)(c3ccc(F)cc3)CC1)[C@H]2O`, the outcome was “inactive” in [1]; “inactive” in [2]; “inactive” in [3]; “inactive” in [4]; “inactive” in assay [5]; “inactive” with CD38, CD38 (gene 952). Moreover, the outcome is “inactive” in the assay with CD69, CD69 (gene 969) and “inactive” in [6].
As to `COC(=O)c1ccc(O)cc1`, the outcome in assay [1] is “inactive”; in assay [2], “inactive”; in [3] it was “inactive”; in assay [4] it was “inactive”; in assay [5], “inactive”; with CD38, CD38 (gene 952), “inactive”. The outcome in the assay with CD69, CD69 (gene 969) is “inactive”; in assay [6], “inactive”.

The values are drawn from PubChem BioAssay (EPA / NIEHS).
